ELG1 genotoxic: qHTS screen for small molecules that induce genotoxicity in human embryonic kidney (HEK293T) cells expressing luciferase-tagged ELG1 | HEK293T ELG1-luciferase reporter, luminescence, 16 h | Potency, µM (highest dose often 46 µM), for the others: at the highest dose activity change, positive = activation, usual class: activators | 1.3% of 330,000 active; also: % of control where 0% means no effect; nearly all actives have a fitted effect of over 60% in size
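Luminescence read-out: rising ELG1-luciferase signal, reflecting elevated ELG1 protein under genetic stress, flags genotoxic compounds. Cells were treated for 16 hr at 37 °C before ONE-Glo detection.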
NPC1 promoter act: qHTS Assay for NPC1 Promoter Activators. 2.4% of 320,000 active. AID 485313, 2010. Huh7 NPC1 promoter luciferase reporter, 24 h. Potency, µM (doses to about 9.22 µM), without a hit: at the top dose activation, hits mostly activators; also: % of control where 0% means no effect; nearly all actives have a fitted effect of over 60% in size
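Luminescence read-out of NPC1 promoter-driven luciferase in stably transfected Huh7 cells; compounds delivered in DMSO and left 24 h at 37C, 5% CO2, qHTS titration format.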
ELG1 DNA repair: qHTS screen for small molecules that inhibit ELG1-dependent DNA repair in human embryonic kidney (HEK293T) cells expressing luciferase-tagged ELG1; HEK293T ELG1-luciferase reporter, luminescence, 16 h; DNA damage induced by 5-fluorouridine; Potency, µM (series often up to 46.1 µM), inactives show top-dose activity change, negative = inhibition, most hits filed as inhibitors; 2.3% of 330,000 active; AID 504467, 2011; also: % is scaled to controls: 0 for no effect and ±100 for the full control effect; nearly all actives have a fitted effect of over 55% in size
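Step one: seed 2,000 cells per well. Step two: pin-transfer compound or DMSO alongside 5-fluorouridine. Step three: incubate 16 hr, 37 °C, 5% CO2. Step four: add ONE-Glo, wait 30 min, read luminescence.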
SMN2 splice up: qHTS Assay for Enhancers of SMN2 Splice Variant Expression. HEK293 SMN2-luciferase splicing reporter, luminescence, 30-36 h. Potency, µM (series often up to 46.1 µM), for inactives: at the highest dose activity change, positive = activation, usual class: activators. 2.8% of 210,000 active; also: % of control where 0% means no effect; nearly all actives have a fitted effect of over 55% in size
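HEK293 cells carry an SMN2 minigene-luciferase reporter in which exon 7 inclusion puts luciferase in frame. Cells were seeded at 2000 cells/well, attached for 10-12 hours, then exposed to compounds for 30-36 hours at 37C before ONE-Glo luminescence.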
Rab9 promoter act: qHTS Assay for Rab9 Promoter Activators | Huh7 Rab9 promoter-luciferase reporter, luminescence, 24 h | Potency, µM (highest dose often 9.22 µM), for the others: at the top dose activation, negative = inhibition, most hits filed as activators | 2.8% of 320,000 active; also: % of control where 0% means no effect; nearly all actives have a fitted effect of over 60% in size
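Steps: seed 1500 Huh7 Rab9-luc cells per well, rest 2 h at 37 °C; add compound in DMSO; incubate 24 h; add luciferase reagent, 10 min ambient; read luminescence.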
FLuc modulator: qHTS profiling assay for firefly luciferase inhibitor/activator using purifed enzyme and Km concentrations of substrates (counterscreen for miR-21 project). 6.9% of 360,000 active. purified FLuc, Km substrates, luminescence inhibition. AID 588342, 2011. Potency, µM (highest dose often 57.5 µM), for the others: at the top dose activity change, negative = inhibition, most hits filed as inhibitors. Luciferin 4-monooxygenase (Photinus pyralis), P08659;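 also: plate controls were vehicle for no effect and reference inhibitor for full effect; nearly all actives have a fitted effect of over 55% in size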
Target sequence (P08659 whole entry, looked up): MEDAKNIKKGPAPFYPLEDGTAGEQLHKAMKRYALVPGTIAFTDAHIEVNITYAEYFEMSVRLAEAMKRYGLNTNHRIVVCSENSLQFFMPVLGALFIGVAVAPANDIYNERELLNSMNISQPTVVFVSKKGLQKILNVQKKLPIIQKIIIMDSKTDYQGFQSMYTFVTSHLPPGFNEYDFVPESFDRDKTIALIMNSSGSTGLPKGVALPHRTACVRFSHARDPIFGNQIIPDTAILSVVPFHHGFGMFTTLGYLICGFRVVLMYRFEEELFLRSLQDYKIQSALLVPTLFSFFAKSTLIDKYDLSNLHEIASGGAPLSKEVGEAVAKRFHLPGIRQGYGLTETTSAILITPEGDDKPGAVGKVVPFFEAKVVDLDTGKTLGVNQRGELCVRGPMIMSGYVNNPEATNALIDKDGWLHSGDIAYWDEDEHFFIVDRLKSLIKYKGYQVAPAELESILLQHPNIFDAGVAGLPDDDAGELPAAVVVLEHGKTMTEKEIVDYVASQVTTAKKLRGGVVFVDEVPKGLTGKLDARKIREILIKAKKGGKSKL
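Purified P. pyralis luciferase, 10 nM final, with Km-level 10 uM D-luciferin and 10 uM ATP in 50 mM Tris acetate pH 7.5, 10 mM Mg acetate, 0.01% Tween-20, 0.05% BSA; 6-point qHTS titration about 60 µM downward; luminescence read.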
* marks the source's active call; other numbers are inactive results; u = inconclusive; x = no result given; [ ] = remark or other dose. A selection: hits, their analogues and other compounds. The true share with any hit is near 9.2%. Calls follow the shape of the dose curve; as a rule, active = well fitted curve in the direction sought with a large enough effect; inconclusive = small, poorly fitted or top-dose-only effect, or another doubt; inactive = no such curve, though single readings can be large; an effect the other way counts as inactive or inconclusive. Potency is read from the fitted curve at half-maximal effect.

SMILES	ELG1 genotoxic	NPC1 promoter act	ELG1 DNA repair	SMN2 splice up	Rab9 promoter act	FLuc modulator
ClCc1cc2ccccc2nc1Cl	-7.7%	-7.3%	8.7%	-12.9%	-0.3%	-10.7%
COc1ccccc1NC(=S)N/N=C/c1ccc(O)cc1	u	u	u	11.2µM*	u	u
CC(=O)c1cccc(NC(=O)Nc2csc3c2CCCC3)c1	-7.0%	-1.2%	0.0%	x	1.8%	16.9µM*
CCOC(=O)c1sc(NC(=O)c2ccc(Br)o2)cc1C	2.31µM*	3.98µM*	u	11.2µM*	1.58µM*	3.38µM*
Cc1ccc2nc(N3CCOCC3)c(C=O)cc2c1	u	22.8%	u	x	12.7%	21.3µM*
COc1ccc(-n2cnc3cc(NC(=O)c4ccco4)ccc32)cc1	14.7%	4.1%	20.0%	-15.9%	1.7%	13.5µM*
Cc1cc(N)n(-c2cc(C)c3ccccc3n2)n1	u	-4.4%	u	11.2µM*	u	2.69µM*
CCn1c(SCC(=O)Nc2ccc(C(C)=O)cc2)nc2nc3c(cc2c1=O)COC(C)(C)C3	u	19.5%	u	x	u	-16.9%
Cc1nn(-c2ccccc2)c(Cl)c1/C=C/C(=O)c1ccccc1	18.4µM*	-1.1%	u	-18.1%	-0.3%	3.79µM*
Cc1noc(C)c1COC(=O)c1cc(C)n(-c2ccccc2)c1C	u	28.0%	u	-10.2%	u	15.1µM*
CCOc1ccc(S(=O)(=O)N2CCCC(C(=O)Nc3cccc(C)c3)C2)cc1 (stereo unspecified)	-20.4%	-2.8%	u	x	-4.5%	1.8%
CCOC(=O)c1sc(N/N=C/c2ccc(N(C)C)cc2)nc1C	13.2%	25.1%	2.7%	x	u	10.7µM*
COc1ccc(Br)c2c1-c1nc(NC(=O)c3cccc(C)c3)sc1C2	x	x	x	6.5%	x	-7.8%
Cc1ccccc1Nc1c(-c2c[nH]c3ccccc23)nc2ccccn12	x	x	x	21.7%	x	5.1%
CCCCN(C)CCNC(=O)C1CCN(c2nc3ccc(CC)cc3s2)CC1	x	x	x	10.3%	x	12µM*
COC(=O)[C@@]1(Cc2ccc(OC)cc2)[C@H]2c3cc(C(=O)N(C)C)n(Cc4ccc(C)o4)c3C[C@H]2CN1C(=O)c1ccccc1	x	x	x	-2.4%	x	x
O=C(CSc1nc(Nc2ccccc2)nc(N2CCOCC2)n1)Nc1ccc([N+](=O)[O-])cc1	-19.8%	-1.7%	u	24.7%	-3.5%	1.4%
O/C(=C\c1nc2ccccc2[nH]1)c1cccs1	u	3.55µM*	u	x	3.98µM*	13.5µM*
Cn1ncc2c(Cl)ncnc21	x	x	x	-16.8%[9.22 µM]	x	x
CC(C)(C)c1ccccc1NC(=O)c1cc(-c2ccncc2)nc2ccccc12	-12.4%	x	16.4µM*	x	x	x
O=C(N/N=C\c1cccc(F)c1)c1ccc(-c2ccccc2)cc1	1.9%	18.6%	u	x	13.3%	-2.2%
O=C(c1cc(-c2cccc(O)c2)on1)N1CCOCC1	2.91µM*	u	u	u	u	6.75µM*
CCOc1ccc(NC(=O)CC2C(=O)N(c3ccc(OC)cc3)C(=O)N2CCC2=CCCCC2)cc1 (stereo unspecified)	x	x	x	1.4%	x	-2.4%
COc1ccc(CN2CCN(C(=O)c3ccc(-c4ccccc4)cc3)CC2)c(OC)c1OC	-0.3%	-10.9%	21.1%	-23.7%	-7.1%	-18.1%
O=C1NC(=O)/C(=C\c2ccc(Cl)nc2)S1	u	u	u	x	u	15.1µM*
SMILES	ELG1 genotoxic	NPC1 promoter act	ELG1 DNA repair	SMN2 splice up	Rab9 promoter act	FLuc modulator
C/C(=N\Nc1nc(C)cc(-c2ccccc2)n1)c1cccc(N)c1	-3.7%	24.8%	u	x	0.0%	3.38µM*
CCCS(=O)(=O)N1CCC(C(=O)NC2CCC(C)CC2)CC1 (stereo unspecified)	u	u	u	x	3.98µM*	-16.4%
CCn1c(=S)sc2c(=O)[nH]c(SCC(=O)Nc3cc(OC)ccc3OC)nc21	-2.1%	-17.4%	17.2%	x	-4.8%	-6.1%
Cc1csc(NC(=O)C2CCCC2)n1	u	18.3%	u	27.6%	22.7%	-25.0%
O=C(NCCCN1CCCC1=O)c1cccc(S(=O)(=O)N2CCN(c3ccc(F)cc3)CC2)c1	-4.5%	-3.4%	u	x	0.4%	4.1%
Cc1ccccc1C(=O)N1CCN(c2ccc(NC(=O)c3cccnc3)cc2)CC1	-11.7%	0.2%	u	-29.8%	-4.3%	-2.2%
CC(=O)c1ccc(NC(=O)CSc2nc(C)cc(C)c2C(N)=O)cc1	-5.0%	-4.4%	u	-33.8%	0.1%	4.9%
CCCCNC(=S)N=Nc1c(O)n(Cc2ccccc2)c2ccccc12	2.9%	-3.7%	-2.5%	x	-0.9%	4.2%
O=[N+]([O-])c1ccc2c(c1)OCCOCCOCCOCCOCCOCCO2	0.0%	2.2%	-7.6%	-21.1%	1.4%	-0.6%
CN(C(=O)COC(=O)c1cc(S(=O)(=O)N2CCOCC2)ccc1F)C1CCS(=O)(=O)C1 (stereo unspecified)	-3.2%	-5.0%	24.4%	x	-4.2%	-2.5%
CCOC(=O)C(C)Sc1nnc(NC(=O)c2ccc3c(c2)OCO3)s1 (stereo unspecified)	13.1%	3.2%	-4.8%	17.5%	-5.2%	16.9µM*
CC(C)n1cnc2cc(NC(=O)c3ccco3)ccc21	u	1.12µM*	u	x	1.78µM*	10.7µM*
COc1cc2c(cc1OC)C1C(=O)c3ccc4c(c3OC1CO2)C=CC(C)(C)O4 (stereo unspecified)	x	x	x	-73.1%	x	x
CN(C)c1ccc(NC(=O)Nc2ccc3snnc3c2)cc1	12.4%	u	u	-0.7%	u	7.57µM*
COc1ccc(C(=O)NCCC2=CCCCC2)cc1	1.46µM*	0.355µM*	u	2.51µM*	0.316µM*	0.849µM*
C/C(=N\Nc1nc(C)cc(-c2ccccc2)n1)c1ccccc1	-4.2%	19.7%	u	x	-6.4%	2.69µM*
CC1CCN(C(=O)CCCOc2cc(=O)n(C)c3ccccc23)CC1	18.4µM*	-2.8%	u	u	-5.5%	-1.9%
COc1ccc(-c2cc(C(=O)Nc3c(C)n(C)n(-c4ccccc4)c3=O)no2)cc1	10.4%	-0.2%	1.5%	-15.1%	-6.4%	-0.2%
CN1CCN(CCNC(=O)c2ccc3nc(-c4ccc(F)cc4)c(-c4ccc(F)cc4)nc3c2)CC1	6.7%	-2.5%	1.0%	x	-1.5%	1.2%
CC(=O)c1ccc(NC(=O)COC(=O)c2ccccc2N=Nc2ccc(N(C)C)cc2)cc1	-2.8%	1.2%	-27.9%	u	11.8%	5.36µM*

Compound activity (PubChem)
